Several values for one entry are separate records, joined by “and”; a condition that tells them apart may be missing. Equal entries are not always repeated. Out of some 5,500 compounds screened, about 2,000 (36%) were called active. Inconclusive results (about 18%) are left out. Rule as the data show it: active = normalized growth mostly below about 0.91 (no sharp cut-off); inconclusive = no clear call, values can overlap the other calls; inactive = mostly above about 0.92. This is one part of the list.
Test: chemical genetic growth profiling, strain panel (AID 1159580);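 also: tested at 20 µM; growth read once vehicle control cultures reached saturation at 30 °C; 1 = growth at the plate median or of vehicle wells; lower values mean less growth of the strain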
Conditions: S. cerevisiae deletion strains, growth OD

Measured: normalized growth

O=C(/C=C/c1ccc(O)c(O)c1)O[C@@H]1C[C@](O)(C(=O)O)C[C@@H](O)[C@H]1O
inactive: locus YAL021C, strain ccr4, hits give low values 1.05 | locus YAL026C, strain drs2, hits give low values 0.979 | locus YAL030W, strain snc1, hits give low values 0.983 | locus YBL061C, strain skt5, hits give low values 0.992 | locus YBR009C, strain hhf1, hits give low values 0.994 | locus YBR021W, strain FUR4, hits give low values 0.992 | locus YBR023C, strain chs3, hits give low values 1.03 | locus YBR171W, strain sec66, hits give low values 0.95 | locus YBR229C, strain ROT2, hits give low values 0.997 | locus YBR231C, strain swc5, hits give low values 0.956 | locus YBR279W, strain paf1, hits give low values 0.988 | locus YCL011C, strain gbp2, hits give low values 0.985 | locus YCL016C, strain dcc1, hits give low values 1.02 | locus YCL029C, strain bik1, hits give low values 1.02 | locus YCL061C, strain MRC1, hits give low values 1 | locus YCL069W, strain vba3, hits give low values 0.964 | locus YCR088W, strain abp1, hits give low values 0.968 | locus YDL005C, strain med2, hits give low values 0.966 | locus YDL035C, strain GPR1, hits give low values 0.984 | locus YDL040C, strain nat1, hits give low values 0.98 | locus YDL074C, strain BRE1, hits give low values 1.04 | locus YDL101C, strain DUN1, hits give low values 1.02 | locus YDL185W, strain tfp1, hits give low values 1.01 | locus YDL192W, strain arf1, hits give low values 1 | locus YDR001C, strain nth1, hits give low values 0.98 | locus YDR069C, strain doa4, hits give low values 0.97 | locus YDR101C, strain arx1, hits give low values 1.02 | locus YDR137W, strain rgp1, hits give low values 0.98 | locus YDR150W, strain NUM1, hits give low values 1.01 | locus YDR159W, strain sac3, hits give low values 0.915 | locus YDR162C, strain NBP2, hits give low values 1.01 | locus YDR195W, strain ref2 0.942 | locus YDR297W, strain sur2, hits give low values 0.99 | locus YDR318W, strain mcm21, hits give low values 1.01 | locus YDR334W, strain swr1, hits give low values 0.974 | locus YDR335W, strain msn5, hits give low values 0.973 | locus YDR388W, hits give low values 1.01 | locus YDR392W, strain spt3, hits give low values 0.997 | locus YDR502C, strain sam2, hits give low values 1.02 | locus YEL003W, strain gim4, hits give low values 0.976 | locus YEL037C, strain rad23, hits give low values 0.973 | locus YEL061C, strain CIN8 (second series), hits give low values 0.965 | locus YEL061C, strain CIN8, hits give low values 1.01 | locus YER015W, strain faa2, hits give low values 0.988 | locus YER016W, strain bim1, hits give low values 0.968 | locus YER110C, hits give low values 1.02 | locus YER111C, strain swi4, hits give low values 0.976 | locus YER155C, strain BEM2 (second series), hits give low values 0.993 | locus YER155C, strain BEM2, hits give low values 1.01 | locus YER167W, strain BCK2, hits give low values 1.01 | locus YFR010W, strain ubp6, hits give low values 0.972 | locus YGL078C, strain dbp3, hits give low values 1.01 | locus YGL086W, strain mad1, hits give low values 1.02 | locus YGL167C, strain pmr1, hits give low values 0.971 | locus YGL173C, strain kem1, hits give low values 0.959 | locus YGL227W, strain vid30, hits give low values 0.975 | locus YGL240W, strain doc1, hits give low values 0.962 | locus YGL248W, strain PDE1, hits give low values 1.01 | locus YGL253W, strain hxk2, hits give low values 0.949 | locus YGR078C, strain PAC10, hits give low values 1.03 | locus YGR135W, strain pre9, hits give low values 0.997 | locus YGR252W, strain gcn5, hits give low values 0.97 | locus YHR013C, strain ard1, hits give low values 0.997 | locus YHR027C, strain rpn1, hits give low values 0.985 | locus YHR030C, strain SLT2, hits give low values 1.01 | locus YHR079C, strain IRE1 (second series), hits give low values 1.01 | locus YHR079C, strain IRE1, hits give low values 1 | locus YHR094C, strain hxt1, hits give low values 1.02 | locus YHR129C, strain ARP1, hits give low values 1 | locus YHR142W, strain chs7, hits give low values 0.975 | locus YHR200W, strain rpn10, hits give low values 1.02 | locus YIL066C, strain RNR3, hits give low values 0.981 | locus YIL073C, strain SPO22, hits give low values 1.02 | locus YIL125W, strain kgd1, hits give low values 1.02 | locus YIR030C, strain dcg1, hits give low values 1.01 | locus YJL092W, strain hpr5, hits give low values 0.969 | locus YJL095W, strain BCK1 (second series), hits give low values 0.953 | locus YJL095W, strain BCK1, hits give low values 1.04 and 1.02 | locus YJL115W, strain asf1, hits give low values 0.992 | locus YJL129C, strain trk1, hits give low values 0.966 | locus YJL134W, strain LCB3, hits give low values 1.01 | locus YJL154C, strain vps35, hits give low values 0.976 | locus YJL164C, strain tpk1, hits give low values 1.01 | locus YJL166W, strain qcr8, hits give low values 0.974 | locus YJL168C, strain set2, hits give low values 1 | locus YJL187C, strain SWE1 (second series), hits give low values 1.03 | locus YJR043C, strain POL32, hits give low values 1.01 | locus YJR066W, strain TOR1, hits give low values 0.947 | locus YJR075W, strain HOC1, hits give low values 1.04

Source: PubChem BioAssay AID1159580 (chemical genetic matrix, 2015)
